Reference: the supplement of paper PMC4206467

System: Perkinsus marinus PRA240
Experiment: ATP content (proliferation) relative to DMSO control; higher = more parasite growth (less inhibition)
Settings: 20 µM; 4 days
Procedure: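 Perkinsus marinus PRA240 trophozoites (2-5x10^6 cells/ml, 100 µl, 96-well) were exposed once to MMV Malaria Box compounds at 20 µM (0.1% DMSO) in triplicate. ATP content (ATPlite bioluminescence) was read at day 4 post-exposure and normalised to DMSO + cells control wells (100% activity). Compounds were identified by joining plate and well to the Malaria Box list.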

Row | Structure (SMILES) | ATP content [%]
1 | CN1c2ccccc2N(C)C1c1ccc2c(c1)OCO2 | 87.3
2 | COc1ccc2c(c1)C1(Nc3ccccc3-c3nc4ccccc4n31)C(=O)N2 (configuration not stated) | 113
3 | CC(C)=CCN1CCC(C(=O)Nc2ccc(-c3nc4ccccc4[nH]3)cc2)CC1 | 81.5
4 | N=c1n(CCN2CCCCC2)c2ccccc2n1CC(O)c1cccc(Br)c1 (configuration not stated) | 116
5 | CC(=O)Nc1nnc(SCc2c(C)cc(C(C)(C)C)cc2C)s1 | 84.2
6 | COc1ccccc1N1C(=N)SC(=Cc2ccc(OCc3ccccc3F)cc2)C1=O | 57.5
7 | COc1ccc(-c2nonc2NC(=O)c2cccc(C)c2)cc1OC | 82.6
8 | CC(=O)NCCc1nc2ccccc2n1Cc1ccc(C(C)C)cc1 | 120
9 | CCOc1ccc2c(c1)CN(Cc1ccc(Cl)cc1)CO2 | 155
10 | OCCNc1nc(Nc2ccc(Cl)c(Cl)c2)nc2ccccc12 | 28.8
11 | CCOC(=O)C1=C(C)N=c2sc(=Cc3cc(Cl)ccc3O)c(=O)n2C1c1ccc(OC)cc1 (configuration not stated) | 61.6
12 | O=C(NC1CCN(Cc2ccccc2)CC1)c1cc(-c2ccncc2)nc2ccc(Cl)cc12 | 172
13 | Oc1ccc2ccccc2c1CNc1nc2ccccc2[nH]1 | 65.9
14 | CCOc1cccc2sc(N(Cc3cccnc3)C(=O)C3CCCCC3)nc12 | 79.5
15 | CCOc1ccc(C=Cc2nc(=O)c3ccccc3o2)cc1 | 14.6
16 | CC(Oc1ccc(NC(=O)c2cccs2)cc1)C(=O)c1ccc(Cl)cc1 (configuration not stated) | 55.4
17 | CCCCOC(=O)c1ccc(Nc2cc(C)nc3ccc(OC)cc23)cc1 | 93.9
18 | Cc1ccc2cc3c(N)c4c(C)ccc(C)c4nc3nc2c1 | 142
19 | C=C(C)CCC(C)N1CCC(N2CCC(C(=O)NCCc3ccccc3)CC2)CC1 (configuration not stated) | 90

Row | Structure (SMILES) | ATP content [%]
20 | c1ccc2c(NCCc3c[nH]c4ccccc34)c3ccccc3nc2c1 | 179
21 | CCCCNc1nc(NC(C)(C)C)nc(NC(C)(C)C)n1 | 116
22 | COc1ccc(-c2cn3c(C(=O)Nc4ccccc4Cl)c(-c4ccccc4)c4c3n2CCCC4)cc1 | 99.7
23 | Cc1ccc2nc(C)cc(Nc3cccc(C(F)(F)F)c3)c2c1 | 121
24 | O=C(Nc1nc(-c2ccccn2)cs1)c1ccccc1Br | 8.72
25 | O=C(Nc1ccc(Br)cc1)Nc1cccc(Cl)c1 | 142
26 | O=C(Nc1ccc(Cl)cc1)N1CCN(c2ccc3nncn3n2)CC1 | 124
27 | CCOc1ccc(C2N(C)c3ccccc3N2C)cc1 | 131
28 | CC(=O)c1sc(NC(=O)Nc2ccc(C)cc2C)nc1C | 68.1
29 | O=C(Nc1cccc(C2=NCCN2)c1)Nc1cccc(C2=NCCN2)c1 | 128
30 | O=C(NC(c1ccccc1)c1ccc2cccnc2c1O)c1ccccc1 (configuration not stated) | 26.3
31 | CCOc1ccc(N2C(N)=NC(N)=NC2(C)C)cc1 | 114
32 | CC(=O)c1ccc(NC(=O)CSc2nc(-c3ccccc3Cl)ns2)cc1 | 125
33 | Cc1ccc(-c2nc3ccccc3o2)cc1NCc1cc(Cc2ccccc2)ccc1O | 77.3
34 | Nc1nc(Nc2cccc(F)c2)nc2ccccc12 | 26
35 | O=C(Nc1ccc(-c2nc3cc(NC(=O)c4ccc(Cl)cc4)ccc3[nH]2)cc1)c1ccc(Cl)cc1 | 141
36 | COc1ccc(-c2cc3c(nn2)-c2ccccc2C3=O)cc1 | 32.7
37 | COc1cc(C(=O)Nc2ccc(-c3nc4ccccc4[nH]3)cc2)cc(OC)c1OC | 124
